Measurements from PMC4336329 (PLoS ONE, 2015).
About 14,000 (4.5%) of roughly 310,000 compounds showed an effect of 50% or more. The effect is printed as a negative number. This is one part of a sample in which strong results are shown more often than they occur.

target: human ether-à-go-go-related gene (hERG) potassium channel (human, UniProt Q12809); experiment: primary screen, population patch clamp on CHO cells stably expressing hERG; higher = less effect of the substance
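Also: peak tail current of the secondary pulse compared with the same well before compound.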

human ether-à-go-go-related gene (hERG) potassium channel, sequence (Q12809 whole entry, looked up): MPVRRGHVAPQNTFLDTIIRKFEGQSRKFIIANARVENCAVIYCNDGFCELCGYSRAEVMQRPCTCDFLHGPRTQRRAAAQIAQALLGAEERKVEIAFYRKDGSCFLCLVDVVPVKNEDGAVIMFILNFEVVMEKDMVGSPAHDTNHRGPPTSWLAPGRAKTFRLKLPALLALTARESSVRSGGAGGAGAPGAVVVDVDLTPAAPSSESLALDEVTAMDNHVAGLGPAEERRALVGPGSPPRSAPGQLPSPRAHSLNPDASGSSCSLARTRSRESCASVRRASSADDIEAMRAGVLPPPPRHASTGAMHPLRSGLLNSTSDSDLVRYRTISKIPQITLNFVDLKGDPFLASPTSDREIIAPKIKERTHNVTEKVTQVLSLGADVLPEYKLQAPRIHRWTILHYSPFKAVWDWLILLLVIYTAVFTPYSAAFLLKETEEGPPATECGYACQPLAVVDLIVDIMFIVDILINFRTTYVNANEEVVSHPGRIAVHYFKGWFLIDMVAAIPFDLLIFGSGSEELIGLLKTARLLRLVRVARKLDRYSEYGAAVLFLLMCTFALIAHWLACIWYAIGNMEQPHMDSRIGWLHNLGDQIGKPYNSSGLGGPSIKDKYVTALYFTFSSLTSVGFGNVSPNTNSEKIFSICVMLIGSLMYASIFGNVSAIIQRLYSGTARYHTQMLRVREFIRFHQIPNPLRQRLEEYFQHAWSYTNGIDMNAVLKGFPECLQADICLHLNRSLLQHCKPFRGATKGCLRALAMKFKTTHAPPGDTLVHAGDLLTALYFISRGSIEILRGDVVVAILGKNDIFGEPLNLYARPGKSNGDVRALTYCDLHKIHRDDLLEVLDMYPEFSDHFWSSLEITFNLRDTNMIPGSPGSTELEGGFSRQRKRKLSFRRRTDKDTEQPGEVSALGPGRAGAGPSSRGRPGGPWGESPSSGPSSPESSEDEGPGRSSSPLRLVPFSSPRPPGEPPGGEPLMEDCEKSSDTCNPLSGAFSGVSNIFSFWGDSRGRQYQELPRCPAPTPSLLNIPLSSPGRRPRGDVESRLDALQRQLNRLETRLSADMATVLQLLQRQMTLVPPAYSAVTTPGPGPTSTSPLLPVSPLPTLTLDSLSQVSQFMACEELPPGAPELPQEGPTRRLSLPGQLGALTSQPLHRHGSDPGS

First: CCN1CCN(CC(=O)c2ccc(C)cc2)CC1
Second: CCN1CCN(Cc2ccc(NC(=O)Nc3ccc(SC)cc3)cc2)CC1
The “hERG current change (%, negative = inhibition) at 10uM” value of the first is higher: 8.76% for the first, -44.5% for the second.

Going from `CC(=O)Nc1ccc(S(=O)(=O)Oc2ccc(C(=S)N3CCCCC3)cc2)cc1` to `Cc1ccc(OCC(=O)Nc2ccc3c(c2)nc(CCN2CCCCC2)n3C)cc1`, the “hERG current change (%, negative = inhibition) at 10uM” value falls from -16.6% to -82.3%.

First: COc1cccc(NC(=O)c2cn(C)c(=O)c3cc(OC)c(OC)cc23)c1
Second: CCOC(=O)N1CCN(C(=O)CNC(=O)c2nn(-c3ccc(OC)cc3OC)c(=O)c3ccccc23)CC1
The “hERG current change (%, negative = inhibition) at 10uM” value of the first is higher: 6.54% for the first, -4.94% for the second.

Compared with `Fc1ccc(N2N=C(c3cccs3)CC2c2ccccc2)cc1` (centres unmarked), `COc1ccc(C(CCNCc2ccccc2)c2ccc(F)cc2)cc1` (centres unmarked) is lower in “hERG current change (%, negative = inhibition) at 10uM” value: 8.89% for the first, -66.7% for the second.

Going from `COc1ccc(CC(=O)NC(C)c2nnc(SCCOc3ccc(OC)cc3)n2C)cc1` (centres unmarked) to `COc1ccc(CNCCC(c2ccc(F)cc2)c2ccc(OC)cc2)cc1` (centres unmarked), the “hERG current change (%, negative = inhibition) at 10uM” value falls from -11.2% to -82.3%.

Going from `O=C(O)CCn1c(=S)n(CCC(=O)O)c2ccccc21` to `COc1ccccc1CNCCc1ccc(F)cc1.O=C(O)C(=O)O`, the “hERG current change (%, negative = inhibition) at 10uM” value falls from -1.59% to -33.8%.

Compared with `CSc1ccc(CN2CCN(C(=O)c3ccc([N+](=O)[O-])cc3)CC2)cc1.O=C(O)C(=O)O`, `CSc1ccc(CN2CCN(Cc3ccc([N+](=O)[O-])cc3)CC2)cc1.O=C(O)C(=O)O` is lower in “hERG current change (%, negative = inhibition) at 10uM” value: -77.2% for the first, -78.1% for the second.

First: CSc1ccc(CN2CCN(C(=O)c3ccncc3)CC2)cc1
Second: CSc1ccc(CN2CCN(C(=O)Cc3ccccc3)CC2)cc1
The “hERG current change (%, negative = inhibition) at 10uM” value of the first is lower: -21.4% for the first, -12.1% for the second.

Going from `CCCS(=O)(=O)N1CCN(Cc2ccncc2)CC1.O=C(O)C(=O)O` to `CCCS(=O)(=O)N1CCN(Cc2ccc([N+](=O)[O-])cc2)CC1.O=C(O)C(=O)O`, the “hERG current change (%, negative = inhibition) at 10uM” value falls from 10.8% to -51.9%.

Going from `O=C(C1CCCN(Cc2ccc([N+](=O)[O-])cc2)C1)N1CCCCC1.O=C(O)C(=O)O` (centres unmarked) to `CCS(=O)(=O)N1CCN(Cc2ccc([N+](=O)[O-])cc2)CC1.O=C(O)C(=O)O`, the “hERG current change (%, negative = inhibition) at 10uM” value falls from -28.4% to -44.4%.

First: CCc1ccc(CN2CCN(Cc3ccc(SC)cc3)CC2)cc1.O=C(O)C(=O)O
Second: COc1ccc(CCNCc2ccccc2F)cc1.O=C(O)C(=O)O
The “hERG current change (%, negative = inhibition) at 10uM” value of the first is lower: -67.9% for the first, -22.8% for the second.

Compared with `CS(=O)(=O)N1CCN(Cc2ccc([N+](=O)[O-])cc2)CC1`, `O=C(COc1ccc(S(=O)(=O)N2CCCC2)cc1Cl)N1CCN(c2ccccc2)CC1` is higher in “hERG current change (%, negative = inhibition) at 10uM” value: -23.6% for the first, -15.5% for the second.

Going from `COC(CNC(=O)CC1C(=O)N(Cc2ccccc2)C(C)c2nc3ccccc3n21)OC` (centres unmarked) to `Cn1c(CCn2ccccc2=O)nc2cc(NC(=O)COc3ccccc3)ccc21`, the “hERG current change (%, negative = inhibition) at 10uM” value falls from 9.2% to -40.6%.

Going from `CCCCn1nc(C(=O)N[C@@H](CCSC)c2nc3ccccc3[nH]2)c2ccccc2c1=O` to `CCC(=O)NCCc1nc2cc(NC(=O)Nc3ccccc3)ccc2n1C`, the “hERG current change (%, negative = inhibition) at 10uM” value rises from -28.7% to 18.8%.

Going from `CC(=O)Nc1ccc(NC(=O)CC(C)n2ccnc2)cc1` (centres unmarked) to `CC(=O)NCCc1nc2cc(NC(=O)Nc3ccccc3)ccc2n1C`, the “hERG current change (%, negative = inhibition) at 10uM” value falls from 7.66% to -53.8%.

First: O=C1/C(=C/c2ccccc2F)SC(=S)N1CC(=O)N1CCCCC1c1cccnc1 (centres unmarked)
Second: O=C(Cn1cc(C(=O)c2ccccc2F)c2ccccc21)NC1CC1
The “hERG current change (%, negative = inhibition) at 10uM” value of the first is higher: 1.73% for the first, -4.44% for the second.

Going from `C#CCOc1nc(Nc2cccc([N+](=O)[O-])c2)nc(OCC#C)n1` to `COc1cc(Nc2nc3ccccc3nc2NS(=O)(=O)c2ccc([N+](=O)[O-])cc2)cc(OC)c1OC`, the “hERG current change (%, negative = inhibition) at 10uM” value falls from -10.1% to -30.4%.

First: COc1ccc(CN(CCN)C2CC(C)N(C)CC2C)cc1.Cl (centres unmarked)
Second: COc1ccc(CN(C(=O)c2ccco2)C2CC(C)N(C)CC2C)cc1 (centres unmarked)
The “hERG current change (%, negative = inhibition) at 10uM” value of the first is higher: 7.07% for the first, -53.4% for the second.

Compared with `COc1ccc(CN(C(=O)c2ccco2)C2CCS(=O)(=O)C2)cc1` (centres unmarked), `COc1ccc(CNC(=S)NCc2ccc(F)cc2)cc1` is lower in “hERG current change (%, negative = inhibition) at 10uM” value: -1.27% for the first, -23.5% for the second.

First: COc1ccc(/C=C/C(=O)c2cccc(-n3cnnn3)c2)cc1O
Second: CN1C(=O)/C(=C/c2ccc(OCc3ccc(C(=O)O)cc3)c(Cl)c2)NC1=S
The “hERG current change (%, negative = inhibition) at 10uM” value of the first is lower: 13.5% for the first, 20.4% for the second.

Going from `O=C(Nc1ccc(Br)cc1Br)C1CC(=O)N(Cc2ccccc2)C1` (centres unmarked) to `CC(=O)NCCc1nc2cc(NC(=O)c3ccccc3)ccc2n1C`, the “hERG current change (%, negative = inhibition) at 10uM” value falls from 10.7% to -25.6%.

Going from `COc1ccc(CNC(=O)CNC(C)c2ccc(F)cc2)cc1.O=C(O)C(=O)O` (centres unmarked) to `COc1ccc(C(C)NC(=S)NCc2ccc(F)cc2)cc1` (centres unmarked), the “hERG current change (%, negative = inhibition) at 10uM” value falls from 5.06% to 0.1%.

Going from `COc1ccc(C(CCNCc2ccccc2F)c2ccc(F)cc2)cc1` (centres unmarked) to `COc1ccc(C(CCNCc2ccc(F)cc2)c2ccc(F)cc2)cc1` (centres unmarked), the “hERG current change (%, negative = inhibition) at 10uM” value rises from -75.5% to -64.6%.

First: COc1cc(NC(=S)NCCC(c2ccccc2)c2ccccc2)cc(OC)c1
Second: COc1ccc(NC(=O)CC(c2ccc(F)cc2)c2ccc(OC)cc2)cc1 (centres unmarked)
The “hERG current change (%, negative = inhibition) at 10uM” value of the first is lower: 3.35% for the first, 23% for the second.

Going from `COc1ccc(CCC(C)Nc2ccc(F)cc2)cc1` (centres unmarked) to `COc1ccc(OCC(=O)Nc2ccc3c(c2)nc(CCn2ccccc2=O)n3C)cc1`, the “hERG current change (%, negative = inhibition) at 10uM” value falls from -3.78% to -10.8%.

Going from `COc1ccc(-c2cc(C(F)(F)F)nc(-n3cc(Cl)cn3)n2)cc1` to `Clc1ccc(-c2ccnc(Oc3ccc4ccccc4c3)n2)cc1`, the “hERG current change (%, negative = inhibition) at 10uM” value rises from -18.5% to 7.34%.

Compared with `CCN1CCCCC(=N/O)/C(=N/O)CCCC1`, `Cn1c(CCN2CCCCC2)nc2cc(NC(=O)NC3CCCCC3)ccc21` is lower in “hERG current change (%, negative = inhibition) at 10uM” value: 25.5% for the first, 0.766% for the second.

Going from `N#CCCN(C(=O)COC(=O)COc1ccccc1Cc1ccccc1)c1ccccc1` to `O=C(Cc1ccccc1)NCc1ccc(-n2cccc2)cc1`, the “hERG current change (%, negative = inhibition) at 10uM” value rises from 15% to 29.3%.

Compared with `Cc1cccc(NC(=O)CSCC(=O)N(C)CC(=O)Nc2cccc(F)c2)c1`, `CC(=O)NCCc1nc2cc(NC(=O)COc3cccc(C)c3)ccc2n1C` is higher in “hERG current change (%, negative = inhibition) at 10uM” value: -3.01% for the first, 6.53% for the second.

First: COc1ccc(C(C)=O)cc1CN1C(=O)NC2(CCCCCC2)C1=O
Second: COC1=CC(=O)OC12CCCCC2
The “hERG current change (%, negative = inhibition) at 10uM” value of the first is lower: -3.9% for the first, 8.91% for the second.

First: COP(=O)(CC(=O)O)c1ccccc1 (centres unmarked)
Second: CC(NC(=O)COc1ccccc1)C(=O)NC1=NCCS1 (centres unmarked)
The “hERG current change (%, negative = inhibition) at 10uM” value of the first is lower: -5.99% for the first, 0.963% for the second.

First: CCc1noc(C)c1C(=O)N(CCCOC)c1c(N)n(Cc2ccccc2)c(=O)[nH]c1=O
Second: CC(C)CN(C(=O)COC(=O)c1cnccn1)c1c(N)n(Cc2ccccc2)c(=O)[nH]c1=O
The “hERG current change (%, negative = inhibition) at 10uM” value of the first is higher: 27.3% for the first, 16.4% for the second.

Compared with `COc1ccc(OCC(=O)Nc2ccc3c(c2)nc(CCNC(C)=O)n3C)cc1`, `CC(=O)NCCc1nc2cc(NC(=O)COc3ccc(C)cc3)ccc2n1C` is higher in “hERG current change (%, negative = inhibition) at 10uM” value: 13.1% for the first, 14.2% for the second.

Going from `Cn1c(CCN2CCCCC2)nc2cc(NC(=O)COc3ccccc3)ccc21` to `Cc1cccc(OCC(=O)Nc2ccc3c(c2)nc(CCN2CCCCC2)n3C)c1`, the “hERG current change (%, negative = inhibition) at 10uM” value rises from -78% to -77.2%.

Going from `Cc1cccc(OCC(=O)Nc2ccc3c(c2)nc(CCN2CCN(C)CC2)n3C)c1` to `Cc1ccc(OCC(=O)Nc2ccc3c(c2)nc(CCN2CCN(C)CC2)n3C)cc1`, the “hERG current change (%, negative = inhibition) at 10uM” value falls from -37.1% to -55.6%.

Going from `CN1CCN(CCc2nc3cc(NC(=O)COc4ccccc4)ccc3n2C)CC1` to `COc1ccc(OCC(=O)Nc2ccc3c(c2)nc(CCN2CCN(C)CC2)n3C)cc1`, the “hERG current change (%, negative = inhibition) at 10uM” value rises from -32.6% to -8.47%.

First: COc1ccc(OCC(=O)Nc2ccc3c(c2)nc(CCN2CCCC2)n3C)cc1
Second: COc1ccc(OCC(=O)Nc2ccc3c(c2)nc(CCN2CCCCC2)n3C)cc1
The “hERG current change (%, negative = inhibition) at 10uM” value of the first is higher: -55% for the first, -65.5% for the second.

Going from `CC(C)Cn1c(N)c(C(=O)COC(=O)c2ccc(O)cc2O)c(=O)n(C)c1=O` to `Cc1ccc(OCCn2cnc3c2c(=O)n(C)c(=O)n3C)cc1`, the “hERG current change (%, negative = inhibition) at 10uM” value rises from 8.34% to 20%.

Going from `CCn1c(SCC(=O)NC2CCCC2)nnc1-c1ccncc1` to `Cn1c(CN2CCCC2)nc2cc(NC(=O)C3CCCCC3)ccc21`, the “hERG current change (%, negative = inhibition) at 10uM” value falls from 16.4% to -4.77%.

Compared with `Cc1ccc(OCC(=O)Nc2ccccc2F)cc1`, `CCOC(=O)C(=CNc1ccc2c(c1)nnn2-c1ccc(Cl)cc1)C(=O)OCC` is lower in “hERG current change (%, negative = inhibition) at 10uM” value: -0.548% for the first, -5.02% for the second.

First: C=CCSc1nc2ccccc2[nH]1
Second: COc1ccccc1-c1cc(C(F)(F)F)nc(S(=O)(=O)CCCC(=O)N2CCOCC2)n1
The “hERG current change (%, negative = inhibition) at 10uM” value of the first is higher: 25% for the first, 2.47% for the second.

Going from `CN(C(=O)CC1C(=O)NCCN1Cc1cccc(F)c1F)C1CC(C)(C)NC(C)(C)C1` (centres unmarked) to `CCC(=O)Nc1ccc2c(c1)nc(CCN1CCN(C)CC1)n2C`, the “hERG current change (%, negative = inhibition) at 10uM” value rises from 26.1% to 29.3%.

First: Cn1c(CCN2CCCCC2)nc2cc(NC(=O)C3CCCCC3)ccc21
Second: Cn1ncc(Cl)c1C(=O)NCC1CCCO1 (centres unmarked)
The “hERG current change (%, negative = inhibition) at 10uM” value of the first is lower: -60.2% for the first, 9.21% for the second.
